Counter-ions that a name gives are not always drawn. The whole screen tested about 1,200 compounds, of which about 50 (4%) showed activity. The sample holds actives, similar compounds and a random draw of the others, so the mix is not that of the screen. Rule as the data show it: all actives reach 1.3 or more but so do some inactives.
Test system: Lgr5 (MarsCy1-Lgr5-EGFP, U2OS)
Experiment: cell-surface Lgr5 expression (SCi1 fluorescence, background-subtracted) relative to WT DMSO (fold of DMSO control); higher = more Lgr5 at the plasma membrane, active = hit call of the paper
Conditions: U2OS MarsCy1-Lgr5-EGFP stable; treatment time: overnight; 16 µM; library: Johns Hopkins Clinical Compound Library

cell-surface Lgr5 expression, inactive:
O=P([O-])([O-])[O-].O=P([O-])([O-])[O-].[Ca+2].[Ca+2].[Ca+2] [Calcium phosphate tribasic] 0.836
CC1=CC(=C(c2ccc(N)cc2)c2ccc(N)cc2)C=CC1=N [Basic fuchsin hydrochloride] 1.12
CC1(C)S[C@@H]2[C@H](NC(=O)COc3ccccc3)C(=O)N2[C@H]1C(=O)O 0.694
CC1(C)S[C@@H]2[C@H](NC(=O)COc3ccccc3)C(=O)N2[C@H]1C(=O)O [Penicillin V (phenoxymethyl penicillinic acid)] 1.08
NC[C@H]1O[C@H](O[C@H]2[C@H](O)[C@@H](O[C@H]3O[C@H](CO)[C@@H](O)[C@H](N)[C@H]3O)[C@H](N)C[C@@H]2N)[C@H](N)[C@@H](O)[C@@H]1O [Kanamycin B sulfate salt] 0.875
CCNC(=O)CCC/C=C\C[C@@H]1[C@@H](/C=C/[C@@H](O)CCc2ccccc2)[C@H](O)C[C@@H]1O [Bimatoprost] 1.06
C=C1c2c(Cl)ccc(O)c2C(O)=C2C(=O)[C@]3(O)C(O)=C(C(N)=O)C(=O)[C@@H](N(C)C)[C@@H]3[C@@H](O)[C@H]12.O=C(O)c1cc(S(=O)(=O)O)ccc1O [Meclocycline sulfosalicylate salt] 0.705
O=C([O-])CC(O)(CC(=O)[O-])C(=O)[O-].[Li+].[Li+].[Li+] [Tri-lithium citrate] 1.06
Cc1cc(O)c(C(=O)N[C@@H](C(=O)N[C@@H]2C(=O)N3C(C(=O)O)=C(CSc4nnnn4C)CS[C@H]23)c2ccc(O)cc2)cn1 [Cefpiramide] 0.869
CCSc1ccc2c(c1)N(CCCN1CCN(C)CC1)c1ccccc1S2 [Thiethylperazine malate] 1.12
Cc1cc2c(OCC(CNC(C)(C)C)OC(=O)c3ccccc3)cccc2[nH]1 (stereo unspecified) [Bopindolol Maleate] 1.3
C[n+]1c2cc(N)ccc2cc2ccc(N)cc21.Nc1ccc2cc3ccc(N)cc3nc2c1 [Acriflavine hydrochloride] 1.44
CO[C@@H]1[C@@H](O[C@@H]2O[C@H](C)[C@@H](O[C@H]3C[C@@](C)(O)[C@@H](OC(=O)CC(C)C)[C@H](C)O3)[C@H](N(C)C)[C@H]2O)[C@@H](CC=O)C[C@@H](C)[C@@H](O)/C=C/C=C/C[C@@H](C)OC(=O)C[C@H]1OC(C)=O [Josamycin] 1.1
O=c1[nH]c(=O)n([C@H]2C[C@H](O)[C@@H](CO)O2)cc1F [Floxuridine (5-fluorodeoxyuridine)] 0.664
Nc1nc(Cl)nc2c1ncn2[C@H]1C[C@H](O)[C@@H](CO)O1 [Cladribine (2-chloro,2-deoxyadenosine)] 0.832
CCC(C(=O)OCCN(CC)CC)c1ccccc1 (stereo unspecified) [Butetamate (Butethamate)] 1.2
CCN(CC)CC#CCOC(=O)C(O)(c1ccccc1)C1CCCCC1 (stereo unspecified) [Oxybutynin chloride] 0.687
Cc1cc(/C=C/c2ccc3cc(N(C)C)ccc3[n+]2C)c(C)n1-c1ccccc1 [Pyrvinium pamoate] 1.09
C[Se]CCC(N)C(=O)O [Seleno-D, L-methionine] 1.08
CC(=O)[C@@]1(O)CC[C@H]2[C@@H]3C[C@H](C)C4=CC(=O)CC[C@]4(C)[C@H]3CC[C@@]21C [6α-Methyl-17α-hydroxy-progesterone (Medroxyprogesterone)] 1.45
CC(=O)O[C@]1(C(C)=O)CC[C@H]2[C@@H]3CCC4=CC(=O)CC[C@]4(C)[C@H]3CC[C@@]21C [Hydroxyprogesterone acetate (17alpha-Acetoxyprogesterone)] 1.21
CC(=O)[C@H]1CC[C@H]2[C@@H]3CCC4=CC(=O)CC[C@]4(C)[C@H]3CC[C@]12C [Progesterone] 1.16
CC(=O)OCC(=O)[C@H]1CC[C@H]2[C@@H]3CCC4=CC(=O)CC[C@]4(C)[C@H]3CC[C@]12C 1.01
CCCCCC(=O)O[C@]1(C(C)=O)CC[C@H]2[C@@H]3CCC4=CC(=O)CC[C@]4(C)[C@H]3CC[C@@]21C 1.11
CC(=O)[C@H]1CC[C@H]2[C@@H]3C[C@H](C)C4=CC(=O)CC[C@]4(C)[C@H]3[C@@H](O)C[C@]12C [Medrysone (6-alpha-Methyl-11-beta-Hydroxyprogesterone)] 1.27
CCCCCC(=O)O[C@]1(C(C)=O)CC[C@H]2[C@@H]3CCC4=CC(=O)CC[C@]4(C)[C@H]3CC[C@@]21C [Progesterone caproate (17alpha-hydroxyprogesterone)] 1.05
NCCCC(N)(C(=O)O)C(F)F (racemic) 1.18
[Br-].[K+] [Potassium bromide] 0.93
CCOC(=O)[C@H](CCc1ccccc1)N[C@H]1CCc2ccccc2N(CC(=O)O)C1=O [Benazepril hydrochloride] 0.872
O=S(=O)(O)CCS [Mesna (2-Mercaptoethane Sulfonic Acid Sodium Salt)] 0.815
O=S(=O)(O)CCS [Mesna (2-Mercaptoethanesulfonic acid)] 0.844
O=P([O-])(O)O.[Na+] [Sodium phosphate monobasic] 1.11
[Na+].[O]=[Bi](=[O])[O-] [Sodium bismuthate] 0.965
CC1=C(C/C=C(\C)CCC[C@H](C)CCC[C@H](C)CCCC(C)C)C(=O)c2ccccc2C1=O [Vitamin K1 (Phylloquinone, phytonadione)] 0.865
NS(=O)(=O)c1cc2c(cc1C(F)(F)F)NC(Cc1ccccc1)NS2(=O)=O (stereo unspecified) [Bendroflumethiazide] 1.02
CCCC(O)C(CC)CO (stereo unspecified) [Ethohexadiol (2-Ethyl-1,3-hexanediol)] 1.04
Clc1ccc(CO/N=C(\Cn2ccnc2)c2ccc(Cl)cc2Cl)c(Cl)c1 [Oxiconazole nitrate] 0.871
O=[N+]([O-])c1ccc(/C=N/O)o1 [Nifuroxime] 0.992
O.[Al+3].[Al+3].[Cl-].[OH-].[OH-].[OH-].[OH-].[OH-] [Aluminum chlorohydrate] 0.754
Cc1onc(-c2ccccc2)c1C(=O)N[C@@H]1C(=O)N2[C@@H]1SC(C)(C)[C@@H]2C(=O)O [Oxacillin] 0.726
C[C@H]1C[C@@H]2[C@H]([C@@H](O)C[C@@]3(C)[C@H]2CC[C@]3(O)C(=O)CO)[C@@]2(C)C=CC(=O)C=C12 [Methylprednisolone (6-alpha-Methylprednisolone)] 1.12
C[C@]12C=CC(=O)C=C1CC[C@@H]1[C@@H]2[C@@H](O)C[C@@]2(C)[C@H]1CC[C@]2(O)C(=O)COP(=O)(O)O [Prednisolone sodium phosphate] 1.25
N[C@H]1C(O)O[C@H](CO)[C@@H](O)[C@@H]1O (stereo partly specified) [Glucosamine] 1.06
c1ccc(Cc2nc3ccccc3[nH]2)cc1 [Bendazol (2-Benzylbenzimidazole)] 1.05
N=C(N)N1Cc2ccccc2C(O)C1 (stereo unspecified) [4-Hydroxydebrisoquin] 1.07
Cc1cc2nc3c(=O)[nH]c(=O)nc-3n(C[C@H](O)[C@H](O)[C@H](O)COP(=O)(O)OP(=O)(O)OC[C@H]3O[C@@H](n4cnc5c(N)ncnc54)[C@H](O)[C@@H]3O)c2cc1C [Flavin adenine dinucleotide] 1.01

cell-surface Lgr5 expression, active:
Cc1scc2c1N(C(=O)CN1CCN(C)CC1)c1ccccc1NC2=O [Telenzepine] 1.3
Nc1ncn([C@H]2C[C@H](O)[C@@H](CO)O2)c(=O)n1 [Decitabine (5-aza-2-deoxycytidine)] 1.47
CCN(CC)CCOCCOC(=O)C(CC)(CC)c1ccccc1 [Oxeladin citrate salt] 1.48
C[C@]12CCC(=O)C=C1CC[C@@H]1[C@@H]2[C@@H](O)C[C@]2(C=O)[C@@H](C(=O)CO)CC[C@@H]12 [Aldosterone] 1.55
C[C@]12CCC(=O)C=C1CC[C@@H]1[C@@H]2[C@@H](O)C[C@@]2(C)[C@H]1CC[C@]2(O)C(=O)COC(=O)CCC(=O)O [Hydrocortisone hemisuccinate monohydrate] 1.36
CC1(C)O[C@@H]2C[C@H]3[C@@H]4C[C@H](F)C5=CC(=O)CC[C@]5(C)[C@H]4[C@@H](O)C[C@]3(C)[C@]2(C(=O)CO)O1 1.55
CC1(C)O[C@@H]2C[C@H]3[C@@H]4C[C@H](F)C5=CC(=O)C=C[C@]5(C)[C@H]4[C@@H](O)C[C@]3(C)[C@]2(C(=O)CO)O1 [Flunisolide] 1.47
C[C@]12C=CC(=O)C=C1CC[C@@H]1[C@@H]2[C@@H](O)C[C@@]2(C)[C@H]1CC[C@]2(O)C(=O)COP(=O)(O)O [Prednisolone 21-phosphate, disodium salt] 1.41
CC1(C)O[C@@H]2C[C@H]3[C@@H]4CCC5=CC(=O)C=C[C@]5(C)[C@H]4[C@@H](O)C[C@]3(C)[C@]2(C(=O)CO)O1 1.44
CCC(=O)[C@@]1(C)[C@H](C)C[C@H]2[C@@H]3CCC4=CC(=O)C=C[C@]4(C)[C@H]3[C@@H](O)C[C@@]21C [Rimexolone] 1.39

Reference: the supplement of paper PMC4683952
